Test results published in PubChem BioAssay (NCATS).
Results filed as inconclusive are left out. The source made the active and inactive calls. The call rests on the fitted dose curve; in most records, active means well fitted curve in the direction sought with a large enough effect; inconclusive means small, poorly fitted or top-dose-only effect, or another doubt; inactive means no such curve, though single readings can be large; an effect the other way counts as inactive or inconclusive.

How the values were obtained:
NIH3T3 = assay: qHTS assay to identify novel small-molecules to repurpose for Merkel cell carcinoma treatment (AID 1296009); conditions: MCC and control cell lines, CellTiter-Glo viability, 72 h; at 44.8 µM (top of the series) unless noted; further: nearly all actives have a fitted effect of over 60% in size; further: potency means the concentration at half of the fitted maximal effect
Outline: (§1)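 Luminescence from CellTiter-Glo, read 10 min after addition at room temperature, reported viability following a 72 hr, 37 degree celsius treatment with NPC or MIPE compounds in titration; values normalized to plate controls.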

C33A = assay: Primary qHTS to identify gynecologic anti-cancer compounds using libraries of approved drugs and bioactive compounds (AID 1345084); conditions: Gynecologic cancer cell panel viability, ATPlite luminescence, 48 h; series mostly up to 57.5 µM; further: nearly all actives have a fitted effect of over 55% in size; further: potency means the concentration at half of the fitted maximal effect
Outline: (§2)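 Measured: luminescence after ATPlite addition (15 min, RT). Exposure: 48 h, 37 C, 5% CO2.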

CASKI = assay: as above; conditions: Gynecologic cancer cell panel viability, ATPlite luminescence, 48 h; series mostly up to 57.5 µM
Outline: as §2

Es-2 = assay: as above; conditions: Gynecologic cancer cell panel viability, ATPlite luminescence, 48 h; series mostly up to 57.5 µM
Outline: as §2

HeLa = assay: as above; conditions: Gynecologic cancer cell panel viability, ATPlite luminescence, 48 h; series mostly up to 57.5 µM
Outline: as §2

Hek293T = assay: as above; conditions: Gynecologic cancer cell panel viability, ATPlite luminescence, 48 h, control line for the selectivity index; series mostly up to 57.5 µM
Outline: as §2

JEG-3 = assay: as above; conditions: Gynecologic cancer cell panel viability, ATPlite luminescence, 48 h; series mostly up to 57.5 µM
Outline: as §2

OV90 = assay: as above; conditions: Gynecologic cancer cell panel viability, ATPlite luminescence, 48 h; series mostly up to 57.5 µM
Outline: as §2

PA-1 = assay: as above; conditions: Gynecologic cancer cell panel viability, ATPlite luminescence, 48 h; series mostly up to 57.5 µM
Outline: as §2

SKOV3 = assay: as above; conditions: Gynecologic cancer cell panel viability, ATPlite luminescence, 48 h; series mostly up to 57.5 µM
Outline: as §2

Tov-21-G = assay: as above; conditions: Gynecologic cancer cell panel viability, ATPlite luminescence, 48 h; series mostly up to 57.5 µM
Outline: as §2

Tov112D = assay: as above; conditions: Gynecologic cancer cell panel viability, ATPlite luminescence, 48 h; series mostly up to 57.5 µM
Outline: as §2

UISO = assay: qHTS assay to identify novel small-molecules to repurpose for Merkel cell carcinoma treatment (AID 1296009); conditions: MCC and control cell lines, CellTiter-Glo viability, 72 h; series mostly up to 46 µM; further: nearly all actives have a fitted effect of over 60% in size; further: potency means the concentration at half of the fitted maximal effect
Outline: as §1

WaGa = assay: as above; conditions: MCC and control cell lines, CellTiter-Glo viability, 72 h; series mostly up to 46 µM
Outline: as §1

[1] = Drug repurposing screens with cells derived from glioblastoma tumor samples (AID 1345199); conditions: GBM patient neurospheres viability, ATP luminescence, 48 h; further: nearly all actives have a fitted effect of over 40% in size
Outline: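 Primary testing used CD133+ neurospheres from four GBM patients, seven concentrations, 48 h exposure and ATP-based viability; confirmation added three slower-growing patient lines.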

[2] = qHTS assay to identify inhibitors of the type 1 interferon - major histocompatibility complex class I in skeletal muscle: Counter screen cell viability and HiBit confirmation (AID 1347412); conditions: iHSKM muscle cells + IFN-b, HiBiT or CellTiter-Glo, 24 h; further: nearly all actives have a fitted effect of over 60% in size; further: potency means the concentration at half of the fitted maximal effect
Outline: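 Myoblasts (C25cl48, HLA-B HiBiT) seeded in medium without dexamethasone, IFN-b 4 ng/ml added except unstimulated columns; 1 hr later compounds pinned (12-pt 1:3, top 46 uM final). Incubated 24 hrs, lysed 10 min, luminescence measured.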

[3] = at 45.9 µM (top of the series), tumour line B
[4] = at 45.9 µM (top of the series), tumour line D
[5] = at 46.1 µM (top of the series), tumour line C
On the % scale 0 is the no-effect control and ±100 the full control effect.

CC(C)[C@H](CO)Nc1nc(Nc2ccc(C(=O)O)c(Cl)c2)c2ncn(C(C)C)c2n1
inactive: outcome (NIH3T3) inactive [at 17.4 µM] | Potency (C33A) | Potency (CASKI) | Potency (Es-2) | Potency (HeLa) | Potency (Hek293T) | Potency (JEG-3) | Potency (OV90) | Potency (PA-1) | Potency (SKOV3) | Potency (Tov-21-G) | Potency (Tov112D)

COc1cc(NC(=O)c2ccc(-c3ccc(Cl)cc3)o2)cc(OC)c1
inactive: Potency (UISO) | Potency (WaGa)

CO[C@H]1C[C@@H]2CC[C@@H](C)[C@@](O)(O2)C(=O)C(=O)N2CCCC[C@@H]2C(=O)O[C@H]([C@H](C)C[C@@H]2CC[C@H](OCCO)[C@H](OC)C2)CC(=O)[C@H](C)C=C(C)[C@@H](O)[C@@H](OC)C(=O)[C@H](C)C[C@H](C)C=CC=CC=C1C
active: Potency (UISO) 833 nM

O=C(CCc1ccc(O)cc1)c1c(O)cc(O)cc1O[C@@H]1O[C@H](CO)[C@H](O)[C@H](O)[C@H]1O
inactive: Potency (UISO) | Potency (WaGa)

CC(=O)O[C@]1(C(C)=O)CC[C@@H]2[C@@H]3C[C@H](C)C4=CC(=O)CC[C@]4(C)[C@H]3CC[C@@]21C
inactive: Potency (UISO)

CCOC(=O)O[C@]1(C(=O)OCCl)CC[C@@H]2[C@H]3CCC4=CC(=O)C=C[C@]4(C)[C@@H]3[C@@H](O)C[C@@]21C
inactive: outcome (NIH3T3) | Potency (UISO) | Potency (WaGa) | activity, negative = cell killing [1, 3] -4.15% | activity, negative = cell killing [1, 4] 8.73% | activity, negative = cell killing ([1]; at 46 µM (top of the series), tumour line A) -8.19% | activity, negative = cell killing [1, 5] 1.62%

N#CC1(c2ccc(NC(=O)c3cccnc3NCc3ccncc3)cc2)CCCC1
inactive: Potency (UISO) | Potency (WaGa)

O=C(O)c1ccccc1C(=O)Nc1ccc(-c2ccccc2)cc1
active: Potency (SKOV3) 25.1 µM | Potency ([2]; HiBiT) 14 µM
inactive: outcome (NIH3T3) | Potency (UISO) | Potency (WaGa) | Potency (C33A) | activity change, negative = inhibition ([2]; Viability, at 45.9 µM (top of the series)) -4.23%

Cn1cc(C=C2C(=O)Nc3cccnc32)c2ccccc21
inactive: Potency (UISO) | Potency (WaGa)

Cc1[nH]c(C=C2C(=O)Nc3ccc(S(=O)(=O)Cc4c(Cl)cccc4Cl)cc32)c(C)c1C(=O)N1CCC[C@H]1CN1CCCC1
inactive: Potency (UISO)

N[C@@]1(C(=O)O)CS(=O)(=O)[C@H]2[C@H](C(=O)O)[C@H]21
inactive: Potency (UISO) | Potency (WaGa)

CC=CC(=O)N(CC)c1ccccc1C
inactive: Potency (UISO)

Nc1ncnc2ccccc12
inactive: Potency (UISO) | Potency (WaGa)

C[C@]12CC[C@@H]3c4ccc(O)cc4C[C@@H](CCCCCCCCCS(=O)CCCC(F)(F)C(F)(F)F)[C@H]3[C@H]1CC[C@H]2O (some centres not stated)
inactive: outcome (NIH3T3) | Potency (WaGa)

CC(C)C(=O)Oc1ccc(CO)cc1[C@H](CCN(C(C)C)C(C)C)c1ccccc1
inactive: outcome (NIH3T3) | Potency (UISO) | Potency (WaGa) | Potency (CASKI) | Potency (Es-2) | Potency (HeLa) | Potency (Hek293T) | Potency (JEG-3) | Potency (OV90) | Potency (PA-1) | Potency (SKOV3) | Potency (Tov-21-G) | Potency (Tov112D)

O=c1cc(-c2ccccc2)oc2cc(O)c(O)c(O)c12
inactive: Potency (UISO)

CO[C@@H](C(=O)N1Cc2[nH]nc(NC(=O)c3ccc(N4CCN(C)CC4)cc3)c2C1)c1ccccc1
inactive: Potency (UISO)

O=C(O)CCC1CCC(c2cc(F)ccc2F)(S(=O)(=O)c2ccc(Cl)cc2)CC1 (configuration not stated)
inactive: Potency (UISO)

CC(C)n1cnc2c(NCCCCCCNC(=O)OC(C)(C)C)nc(NCCO)nc21
inactive: Potency (UISO)

Cc1nnc(C(C)C)n1C1C[C@H]2CC[C@@H](C1)N2CC[C@H](NC(=O)C1CCC(F)(F)CC1)c1ccccc1 (some centres not stated)
inactive: outcome (NIH3T3) | Potency (UISO) | Potency (WaGa) | activity, negative = cell killing [1, 3] -4.81% | activity, negative = cell killing [1, 4] -11.6% | activity, negative = cell killing [1, 5] 5.31%
